Compound activity deposited in PubChem by National Center for Advancing Translational Sciences (NCATS).
Sampled rows, rich in hits. Any-hit rate of the full collection: about 1.1%.
GALK inhibitor = galactokinase (human) inhibition; P51570; Purified GALK, Kinase-Glo residual ATP luminescence; Potency, µM (highest dose often 57.5 µM), inactives show at the top dose activity change, negative = inhibition, hits mostly inhibitors; actives 0.007% (n = 270,000); AID 1868; note: potency is the fitted concentration of half-maximal effect
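Human GALK (5 nM) with 35 uM ATP and 100 uM galactose in 20 mM HEPES pH 8.0, 5 mM MgCl2, 60 mM NaCl, 1 mM DTT, 0.01% BSA. After 1 h at room temperature, leftover ATP was read by Kinase-Glo Plus luminescence.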
TrxR1 substrate = substrates of rat thioredoxin reductase 1 | O89049 | purified TrxR1 substrate turnover, NADPH consumption readout | Potency, µM (highest dose often 114 µM), without a hit: at the highest dose activity change, negative = substrate turnover | actives 0.01% (n = 390,000) | AID 588456; note: potency is the fitted concentration of half-maximal effect; nearly all actives have a fitted effect of over 50% in size
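Rat TrxR1, dispensed at 90 nM, was prereduced with 400 uM NADPH (final) for 5 min at ~22 deg C, then incubated with compound 15 min before 400 uM selenite. A first-read NADPH fluorescence drop versus no-compound background flagged substrates.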
TrxR1 inh = inhibitors of rat thioredoxin reductase 1. O89049. actives 1% (n = 390,000). Potency, µM (series often up to 114 µM), inactives show at the highest dose activity change, negative = inhibition, hits mostly inhibitors. AID 588453. recombinant rTrxR1, NADPH fluorescence consumption, selenite substrate; note: potency is the fitted concentration of half-maximal effect; nearly all actives have a fitted effect of over 65% in size
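Rat TrxR1 (90 nM in the dispensed reagent) was pre-reduced with 400 uM NADPH for 5 min at room temperature, then incubated with compound for 15 min. After 400 uM selenite was added, NADPH fluorescence (Ex 340/Em 450 nm) was followed for 8 min.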
PI4K2A inh = PI4K2A (human) kinase inhibition; Q9BTU6; purified PI4K2A, ADP-Glo luminescence, 1 h; active compounds read low; activity change, negative = inhibition, % at 76.9 µM; actives 0.13% (n = 420,000); in the data active = activity change below about -50%; inconclusive = mostly about -30% to -49%;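 note: -100% = wells without enzyme as full effect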
Target sequence (Q9BTU6 whole entry, looked up): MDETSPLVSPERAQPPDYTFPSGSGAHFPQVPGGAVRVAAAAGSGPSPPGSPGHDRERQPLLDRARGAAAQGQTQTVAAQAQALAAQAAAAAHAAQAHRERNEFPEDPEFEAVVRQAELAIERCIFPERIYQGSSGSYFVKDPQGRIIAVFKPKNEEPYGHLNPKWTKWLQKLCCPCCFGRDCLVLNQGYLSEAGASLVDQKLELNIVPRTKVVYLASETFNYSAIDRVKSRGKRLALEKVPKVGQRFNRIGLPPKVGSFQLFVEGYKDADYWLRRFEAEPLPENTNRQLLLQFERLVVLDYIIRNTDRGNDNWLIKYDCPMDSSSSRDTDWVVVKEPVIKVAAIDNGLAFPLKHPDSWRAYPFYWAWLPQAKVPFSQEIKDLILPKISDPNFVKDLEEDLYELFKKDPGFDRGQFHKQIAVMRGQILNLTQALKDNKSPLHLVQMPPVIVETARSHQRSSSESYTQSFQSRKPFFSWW
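ADP-Glo luminescence measured ADP generated by PI4K2A enzyme (4 ug/mL before mixing) with 1.2 mM PI substrate (pre-mix) and 300 microM ATP (pre-mix). Tris pH7.5 buffer with MgCl2, Triton X-100; 1 h reaction at ambient temperature.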
Active calls of the source: *; [ ] = remark or other dose. Unless noted, calls come from the whole dose curve; as a rule, active = well fitted curve in the direction sought with a large enough effect; inconclusive = small, poorly fitted or top-dose-only effect, or another doubt; inactive = no such curve, though single readings can be large; an effect the other way counts as inactive or inconclusive. Unless noted, % is set by controls: 0 for no effect and ±100 for the full control effect.

What do the screens show for `CC(C)Cc1nc(S(=O)(=O)c2ccc(Cl)cc2)c(N2CCOCC2)o1`?
GALK inhibitor: -0.6%; TrxR1 substrate: 2.0%; TrxR1 inh: 8.91µM*; PI4K2A inh: -1.2

How did Cc1ccc(N=C2NC(=O)/C(=C/C=C/c3ccco3)S2)cc1 do in these assays?
GALK inhibitor: 1.3%; TrxR1 substrate: -5.2%; TrxR1 inh: 44.7µM*; PI4K2A inh: inconclusive

What do the screens show for `CCN(CC)C(=O)C1CCCN(c2ncnc3c2c(-c2ccccc2)cn3-c2cccc(C)c2)C1` (stereo not given)?
TrxR1 substrate: 4.0%[57.1 µM]; TrxR1 inh: 15.1%[57.1 µM]; PI4K2A inh: -7.5

What do the screens show for `Cc1c(CC(=O)NCc2ccc(F)cc2)c(=O)oc2cc(O)c(Cl)cc12`?
TrxR1 substrate: 892.8%; TrxR1 inh: 79.4µM*; PI4K2A inh: -2.9

How did N#Cc1c(N2CCN(C(=O)c3ccccc3Cl)CC2)nc(-c2ccccc2)c2c1CCCC2 do in these assays?
GALK inhibitor: -0.6%; TrxR1 substrate: 130.5%; TrxR1 inh: 61.7%; PI4K2A inh: -8.3

What do the screens show for `Cc1ccc(S(=O)(=O)c2nc(-c3ccccc3)oc2N2CCCC2)cc1`?
TrxR1 substrate: 9.4%; TrxR1 inh: 6.31µM*; PI4K2A inh: 0.7

Results for CC(C)(C)c1ccc(Cn2cnc3c(cnn3C(C)(C)C)c2=O)cc1 ?
TrxR1 substrate: -1.3%; TrxR1 inh: 13.3%

Results for O=C1C(=C(I)I)c2ccccc2-c2ccccc21 ?
TrxR1 substrate: -29.3%[57.1 µM]; TrxR1 inh: 0.891µM*; PI4K2A inh: -57.6*

What do the screens show for `Cc1cccc(C(=O)N=c2c(C#N)cc3c(=O)n4cccc(C)c4nc3n2Cc2ccco2)c1`?
GALK inhibitor: 0.5%; TrxR1 substrate: 105.8%; TrxR1 inh: 6.31µM*; PI4K2A inh: inconclusive

How did CCCCCNC(=O)C(=O)NCC(c1ccc2c(c1)OCO2)N1CCOCC1 (stereo not given) do in these assays?
TrxR1 substrate: -1.9%[57.1 µM]; TrxR1 inh: 23.0%[57.1 µM]; PI4K2A inh: 0.6

What do the screens show for `Cc1cccc(NC(=O)c2ccc(C(=O)Nc3cccc(C)c3C)cc2)c1C`?
TrxR1 substrate: 3.9%; TrxR1 inh: 13.6%; PI4K2A inh: 1.6

Results for COc1ccc(C(O)(CCN2CCCCC2)C2CCCCC2)cc1 (stereo not given) ?
GALK inhibitor: 10.9%; TrxR1 substrate: 14.9%[57.1 µM]; TrxR1 inh: 2.82µM*; PI4K2A inh: -5.9

How did COc1ccc2c(c1)CCc1c(C(=O)NCCN3CCOCC3)noc1-2 do in these assays?
GALK inhibitor: 2.0%; TrxR1 substrate: 2.2%; TrxR1 inh: 39.8µM*; PI4K2A inh: 0.9

What do the screens show for `Cc1ccccc1CS(=O)(=O)Cc1ccc(C(=O)Nc2cccc(Cl)c2F)o1`?
PI4K2A inh: -1.5

Results for O=C(OCC#CCSc1nnc(-c2cccc3ccccc23)o1)c1ccc(F)cc1F ?
PI4K2A inh: -2.1

What do the screens show for `Cc1cccc(NC(=S)NC(=O)Cc2ccccc2)c1C`?
GALK inhibitor: 1.9%; TrxR1 substrate: -14.1%; TrxR1 inh: 56.2µM*; PI4K2A inh: 20.3

Results for CC(=O)N1N=C(c2c(-c3ccccc3)c3cc(Br)ccc3[nH]c2=O)CC1c1ccco1 (stereo not given) ?
GALK inhibitor: -5.2%; TrxR1 substrate: 4.5%; TrxR1 inh: 50.1µM*; PI4K2A inh: -22.3

How did COc1ccc(CNC(=O)c2cccc(N3CCCS3(=O)=O)c2)cc1OC do in these assays?
TrxR1 substrate: 1.7%; TrxR1 inh: 12.6%; PI4K2A inh: -2.7

What do the screens show for `O=C(Cc1ccc(Cl)cc1)NCCc1c[nH]c2ccccc12`?
TrxR1 substrate: 4.4%; TrxR1 inh: 14.3%; PI4K2A inh: 0.4

What do the screens show for `COc1ccc(N=C2NC(=O)/C(=C/C=C/c3ccccc3)S2)cc1`?
TrxR1 substrate: -4.6%[57.1 µM]; TrxR1 inh: 5.7%[57.1 µM]; PI4K2A inh: -0.5

Results for S=C(Nc1cccc(Cl)c1)Nc1cccc2cnccc12 ?
GALK inhibitor: -0.9%; TrxR1 substrate: -8.8%; TrxR1 inh: 44.7µM*; PI4K2A inh: -5.5

Results for COC(=O)[C@]12C[C@H](CC(=O)NCc3ccc(OC)c(OC)c3)C(=O)N(Cc3ccc4c(c3)OCO4)C1=C[C@H](C(C)C)O[C@@H]2C1CC1 ?
PI4K2A inh: -2.8

How did CCCN1CCc2c(sc(NC(=O)CCS(=O)(=O)c3ccccc3)c2C(=O)OC)C1 do in these assays?
GALK inhibitor: -1.9%; TrxR1 substrate: 0.1%; TrxR1 inh: 50.1µM*; PI4K2A inh: -1.0
